PTAP TSG101 blk – blocks PTAP/TSG101 interaction to inhibit HIV-1 budding; Q99816; Fluorescence polarization, FITC-PTAP peptide / Tsg101 binding; Potency, µM (top dose mostly 115 µM), inactives show top-dose activity change, negative = inhibition, actives largely listed as inhibitors; 340,000 tested, under 10 active; AID 493005; active = well fitted inhibition curve with a large enough effect in the main read-out, with a control signal flat, not every such curve was filed as active; inconclusive = small, poorly fitted or top-dose-only effect, or effect the other way, or a change in a side signal; inactive = no such curve, though single readings can be large or run the other way; note: potency is the fitted concentration of half-maximal effect; % of control where 0% means no effect
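Steps: Tsg101 binding domain dispensed (10 uM final), compounds pinned in DMSO, FITC-labeled PTAP-motif peptide added (50 nM final); after 20 min binding at room temperature, polarization measured.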
Rango complex inh – Rango-importin beta binding inhibition | Q14974 | Rango CFP/YFP FRET sensor + importin beta, 45 min | Potency, µM (titrated, usually from 92.2 µM), without a hit: top-dose inhibition of complex formation | 340,000 tested, 0.031% active | AID 540263;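 note: potency is the fitted concentration of half-maximal effect; 0% = DMSO wells and 100% = buffer wells lacking importin beta; nearly all actives have a fitted effect of over 15% in size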
Target sequence (Q14974 whole entry, looked up): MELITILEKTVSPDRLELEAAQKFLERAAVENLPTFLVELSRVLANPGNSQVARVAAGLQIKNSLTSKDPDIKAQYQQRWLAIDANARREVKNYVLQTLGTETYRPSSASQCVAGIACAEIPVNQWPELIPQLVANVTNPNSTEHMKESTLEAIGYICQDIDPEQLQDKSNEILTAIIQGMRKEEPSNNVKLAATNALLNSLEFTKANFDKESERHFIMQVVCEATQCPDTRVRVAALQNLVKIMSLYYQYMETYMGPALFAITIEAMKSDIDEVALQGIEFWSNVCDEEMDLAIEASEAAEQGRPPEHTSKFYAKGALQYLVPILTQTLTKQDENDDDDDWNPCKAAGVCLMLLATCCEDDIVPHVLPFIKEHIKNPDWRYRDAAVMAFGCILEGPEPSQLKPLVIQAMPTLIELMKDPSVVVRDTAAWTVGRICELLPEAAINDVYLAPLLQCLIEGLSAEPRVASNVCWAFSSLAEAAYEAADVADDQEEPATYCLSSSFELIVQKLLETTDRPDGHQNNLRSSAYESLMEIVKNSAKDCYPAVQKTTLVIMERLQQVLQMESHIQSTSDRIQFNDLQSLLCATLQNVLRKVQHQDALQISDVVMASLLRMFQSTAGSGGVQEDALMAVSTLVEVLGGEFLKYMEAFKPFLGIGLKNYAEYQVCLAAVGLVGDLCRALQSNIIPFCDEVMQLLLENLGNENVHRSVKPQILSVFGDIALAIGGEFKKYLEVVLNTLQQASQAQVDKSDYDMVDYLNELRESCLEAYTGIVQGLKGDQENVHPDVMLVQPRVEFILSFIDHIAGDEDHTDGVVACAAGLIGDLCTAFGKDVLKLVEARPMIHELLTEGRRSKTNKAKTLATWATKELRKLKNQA
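FRET biosensor (snurportin 1 IBB flanked by EYFP and cerulean), 50 nM, with compound 5 min, then 0.125 microM importin beta in PBS, 1 mM DTT, 0.02% Tween-20, 0.1% BSA. CFP/YFP ratio read after 45 min at room temperature; pre-read flags interference.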
DRD3 agonist – agonists of human D3 dopamine receptor. 410,000 tested, 0.58% active. P35462. max activation, %. D3R DiscoveRx beta-arrestin cells, luminescence, 90 min; in the data active = max activation above about 30%; note: 0% is about no effect
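Cells at 1500/well, incubated overnight, then treated with pinned compounds (dopamine as control) for 90 min at 37 degrees C. DiscoveRx reagent added for 30 - 60 minutes at room temperature; luminescence read.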
Rango release inh – inhibition of RanGTP-driven Rango-importin beta dissociation | Biochemical FRET Rango-importin beta, RanGTP-induced dissociation | Potency, µM (top dose mostly 46.1 µM), for inactives: top-dose activity change, negative = inhibition | 340,000 tested, 0.071% active | AID 540253; note: potency is the fitted concentration of half-maximal effect; % of control where 0% means no effect; nearly all actives have a fitted effect of over 45% in size
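FRET read at 45 min, room temperature: inhibitors block the CFP/YFP signal rise when RanGTP (0.6 uM Ran, 2 mM GTP, 0.2 uM RCC1) frees Rango (0.1 uM) from importin beta (0.25 uM). Pre-read after 5 min compound exposure flags interference.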
Mm-Cpn inhibitor – blocks the Methanococcus maripaludis chaperonin Mm-Cpn | purified Mm-Cpn ATPase, ADP Transcreener TR-FRET | Potency, µM (titrated, usually from 76.9 µM), without a hit: top-dose activity, negative = inhibition, actives largely listed as inhibitors | 330,000 tested, 0.031% active; active = well fitted inhibition curve with a large enough effect; inconclusive = small, poorly fitted or top-dose-only effect; note: potency is the fitted concentration of half-maximal effect; % is set by controls: 0 for no effect and ±100 for the full control effect; nearly all actives have a fitted effect of over 80% in size
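Purified archaeal chaperonin (25 nM final) was preincubated with compound for 10 min at 37°C, then ATP (10 uM final) was added for 30 min at 37°C in Tris pH 7.4/KCl/MgCl2/DTT buffer. ADP was quantified by HTRF Transcreener TR-FRET.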
D3 antag – antagonists of human D3 dopamine receptor | P35462 | D3R cells, DiscoveRx beta-arrestin luminescence, antagonist mode; stronger effect = lower value | max response, negative = inhibition, % | 360,000 tested, 2.5% active; in the data active = max response below about -50%; inconclusive = no clear call, values can overlap the other calls; note: % is set by controls: 0 for no effect and ±100 for the full control effect
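Cells plated overnight at 1500 cells/well, then exposed to library compounds with dopamine controls for 90 minutes at 37 degrees C. DiscoveRx reagent added for 30–60 minutes at room temperature; luminescence read, quantitative HTS format.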
* hit, by the source's call; ? = inconclusive; nt = no result shown; ! = a repeat was not active; [ ] = another dose, or the depositor's remark. Shown are actives, neighbours in structure and some others; about 2.9% of the full set was active somewhere. Unless noted, calls come from the whole dose curve.

SMILES	PTAP TSG101 blk	Rango complex inh	DRD3 agonist	Rango release inh	Mm-Cpn inhibitor	D3 antag
O=C(O)CC(C(=O)OCC1CCCO1)N1CCOCC1 (stereo not given)	-3%	5%	3	2%	0%	-16
Cn1c(=O)oc2cc(S(=O)(=O)NCCN3CCCCCC3)ccc21	-2%	9%	0	-13%	2%	2
COc1ccc(OC)c(/C(O)=C/C(=O)C(=O)Nc2cc(C)cc(C)c2)c1	-3%	3%	-1	-14%	0%	-86*
COc1ccc(/C=C/C(=O)NC(=S)N2CCN(c3ccccc3OC)CC2)cc1	-3%	1%	-16	-10%	-2%	-50*
Cc1noc(C)c1C(=O)Nc1sc2c(c1C(N)=O)CCCCC2	-6%	0%	47*	6%	-1%	23
O=C(c1ccc(Cl)cc1)C1CCCN(Cc2cccn2-c2ccccn2)C1 (stereo not given)	0%	0%	-17	13%	1%	0
COc1ccc(CN2CCN(C3CCOCC3)CC2CCO)c(C)c1C (stereo not given)	0%	-1%	-14	13%	-2%	-23
CCCn1nc2cc(C(=O)N(CC)c3ccc(OC)cc3)ccc2c1OCC	0%	-3%	49*	-8%	-2%	3
CCC(=O)N1CCc2cc(Br)cc(S(=O)(=O)N3CCCCCC3)c21	-4%	4%	3	0%	-1%	-64*
C[C@]12C=CC(=O)C=C1[C@@H](F)C[C@@H]1[C@@H]2[C@@H](O)C[C@@]2(C)[C@H]1CC[C@]2(O)C(=O)CO	nt	nt	3	nt	nt	nt
CN(C)[C@@H]1C(=O)C(C(=O)NCN2CCCC2)=C(O)[C@@]2(O)C(=O)C3=C(O)c4c(O)cccc4[C@@](C)(O)C3C[C@@H]12 (stereo not given in full)	nt	nt	-26	nt	nt	nt
O=C(NNC1=Nc2ccccc2SC1)c1ccccc1F	-1%	0%	-11	-2%	-2%	0
CC(NC(=O)CN(c1cccc(C(F)(F)F)c1)S(=O)(=O)c1ccc(Cl)c([N+](=O)[O-])c1)c1ccccc1 (stereo not given)	-1%	-5%	-17	23%	2%	-54*
CCOC(=O)C1(CC2CC2)CCN(Cc2ccc3cccc(F)c3n2)CC1	0%	-1%	-19	-2%	1%	-96*
CCOC(=O)Nc1nnc(/C=C/c2ccc(OC)cc2)s1	1%	-4%	-13	-10%	0%	-56*
Cc1nc2c(C(=O)N3CCN(C)CC3)cnn2c(C)c1Cc1ccc(Cl)cc1	-10%	4%	-37	-22%	?	-75*
COc1ccc2cc(CN(CCCN3CCOCC3)Cc3nnnn3C3CCCCC3)c(=O)[nH]c2c1	-3%	-2%	-35	-8%	1%	-50*
CC(=O)N1CCN(c2ccc(NC(=O)c3ccc(C(C)(C)C)cc3)cc2)CC1	-5%	3%	17	1%	2%	-89*
CC(CCc1ccccc1)NC(=O)CN1CCN(Cc2ccccc2)C1=O (stereo not given)	-1%	?	31*	1%	-1%	26
Cc1ccc(-c2nc(N/N=C/c3ccccc3[N+](=O)[O-])c3ccccc3n2)cc1	0%	1%	45*	-6%	-3%	35
COc1cccc(-c2ccc3nnc(SCC(=O)N4CCOCC4)n3n2)c1	1%	1%	-5	-10%	-1%	-5
COc1ccc(NC(=O)COc2cc(O)c3c(c2)OC(C)(C)CC3=O)cc1	0%	-1%	-20	-8%	0%	1
CC(C)(C)c1ccc(C(=O)CSc2nc3ccccc3c(=O)[nH]2)cc1	-6%	1%	34*	-9%	-1%	47
Cn1c(=O)[nH]c(=O)c2c1nc(NN)n2CCOc1ccccc1	0%	0%	7	-10%	2%	13
c1csc(CNCc2ccncc2)c1	-3%	-1%	-10	-6%	1%	-24
CCC(C)c1ccc(NC(=S)Nc2ccc(OC)c(OC)c2)cc1 (stereo not given)	4%	-1%	5	12%	-1%	?
COc1cc2c(cc1OC)C1O[C@](CCCCN3C(=O)c4ccccc4C3=O)(C2)Oc2cc(C)n(Cc3ccccc3)c(=O)c21	nt	nt	nt	nt	-6%[15.4 µM]	nt
CC(NC(=O)C1CCCN(S(=O)(=O)c2cccc3nonc23)C1)c1ccccc1 (stereo not given)	0%	?	-30	-12%	-1%	-61*

Assay outcomes (PubChem)
